# Laboratory results from the supplement of paper PMC7380943.
# Assays:
# [1] = tested on: CLZ3 (HCA2 human fibroblast dual HR-NHEJ reporter); test: NHEJ repair efficiency (GFP+ cells) relative to control (log10 fold); higher = more non-homologous end joining; conditions: 5 µM; doxycycline 0.5 ug/mL
# [2] = tested on: CLZ3 (HCA2 human fibroblast dual HR-NHEJ reporter); test: HR repair efficiency (tdTomato+ cells) relative to control (log10 fold); higher = more homologous recombination; conditions: 5 µM; doxycycline 0.5 ug/mL
# 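Throughout, for HR repair efficiency (tdTomato+ cells) relative to control: compound given one day before doxycycline, which switches on I-SceI endonuclease expression to create double-strand breaks within the integrated reporter.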
# 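Throughout, for NHEJ repair efficiency (GFP+ cells) relative to control: compound given one day ahead of doxycycline, which switches on I-SceI endonuclease to cut the chromosomally integrated reporter and create DSBs.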
SMILES,NHEJ repair efficiency (log10) [1],HR repair efficiency (log10) [2]
O=C(O)c1cc(O)c2c(c1)[C@H]([C@H]1c3cc(CO)cc(O)c3C(=O)c3c(O[C@@H]4O[C@H](CO)[C@@H](O)[C@H](O)[C@H]4O)cccc31)c1cccc(O[C@@H]3O[C@H](CO)[C@@H](O)[C@H](O)[C@H]3O)c1C2=O [Sennoside C],-0.0248,0.148
COc1cc2c(c(OC)c1OC)-c1c(cc3c(c1OC)OCO3)C[C@H](C)[C@@](C)(O)C2 [Schizandrol B],-0.0319,-0.132
COc1c(O)cc2oc(-c3ccccc3)cc(=O)c2c1O [Oroxylin-A],-0.22,0.0535
CC(CCC(OC1OC(CO)C(O)C(O)C1OC1OC(CO)C(O)C(O)C1O)C(C)(C)O)C1CCC2(C)C3CC=C4C(CCC(OC5OC(COC6OC(CO)C(O)C(O)C6O)C(O)C(O)C5O)C4(C)C)C3(C)C(O)CC12C (stereo not given) [Mogroside IV],0.0766,0.171
O=C(O)c1cc(O)c2c(c1)C(=O)c1cccc(O)c1C2=O [Rhein],0.0809,-0.07
COc1cc(C2Oc3cc([C@H]4Oc5cc(O)cc(O)c5C(=O)[C@@H]4O)ccc3OC2CO)ccc1O (stereo not given in full) [Silybin (Silymarin)],0.131,0.183
C[C@@]12C[C@@]3(O)O[C@@H](O1)[C@]1(COC(=O)c4ccccc4)[C@H]3C[C@@]12O[C@@H]1O[C@H](CO)[C@@H](O)[C@H](O)[C@H]1O [Paeoniflorin],0.122,0.213
C=C(C)[C@@H]1CC[C@]2(C(=O)O)CC[C@]3(C)[C@H](CC[C@@H]4[C@@]5(C)CC[C@H](O)C(C)(C)[C@@H]5CC[C@]43C)[C@@H]12 [Betulinic acid],0.0052,0.0512
O=C(O[C@@H]1Cc2c(O)cc(O)cc2O[C@H]1c1cc(O)c(O)c(O)c1)c1cc(O)c(O)c(O)c1 [(-)Gallocatechin gallate],-0.12,0.0198
COC(=O)[C@@]1(C)CC[C@]2(C(=O)O)CC[C@]3(C)C(=CC[C@@H]4[C@@]5(C)C[C@H](O)[C@H](O)[C@@](C)(CO)[C@@H]5CC[C@]43C)[C@@H]2C1 [Phytolaccagenin],0.0274,0.0241
C=C1CC[C@@H]2[C@](C)(CO)[C@H](O)CC[C@@]2(C)[C@@H]1C/C=C1/C(=O)OC[C@H]1O [Andrographolide],0.0511,0.266
Cn1cnc2c1c(=O)[nH]c(=O)n2C [Theobromine],-0.0855,0.141
CC(CC(=O)C[C@@H](C)[C@H]1CC(=O)[C@@]2(C)C3=C(C(=O)C[C@]12C)[C@@]1(C)CC[C@H](O)C(C)(C)[C@@H]1C[C@@H]3O)C(=O)O (stereo not given in full) [Ganoderic Acid B],0.0835,0.0793
OCCc1ccc(O)cc1 [Tyrosol],0.117,0.306
Cc1cc(O)c2c(c1)C(=O)c1cc(O)cc(O)c1C2=O [Emodin],-0.0237,0.049
O=C(O)C(O)Cc1ccc(O)c(O)c1 (stereo not given) [Sodium Danshensu],-0.0204,0.0346
Oc1cc(O)c2c(c1)O[C@H](c1cc(O)c(O)c(O)c1)[C@H](O)C2 [(-)Epigallocatechin],-0.0905,-0.0527
Oc1cc(O)c2c(c1)O[C@H](c1ccc(O)c(O)c1)[C@H](O)[C@H]2c1c(O)cc(O)c2c1O[C@H](c1ccc(O)c(O)c1)[C@H](O)C2 [Procyanidin B2],0.092,-0.122
C[C@H]1[C@H](C)CC[C@]2(C(=O)O)CC[C@]3(C)C(=CC[C@@H]4[C@@]5(C)C[C@@H](O)[C@H](O)[C@@](C)(CO)[C@@H]5[C@H](O)C[C@]43C)[C@H]12 [Madecassic acid],0.0926,0.143
O=C(/C=C/c1ccc(O)c(O)c1)O[C@H](Cc1ccc(O)c(O)c1)C(=O)O [Rosmarinicacid],-0.275,-0.328
CCCCCCCCCC(=O)CC(O)S(=O)(=O)O (stereo not given) [Sodium Houttuyfonate],0.024,0.102
C/C1=C\CC[C@]23O[C@H]2[C@@H](OC3=O)c2c(C)coc2C1 [Linderane],-0.0245,0.0607
CC1(C)CC[C@]2(C(=O)O)CC[C@]3(C)C(=CC[C@@H]4[C@@]5(C)C[C@@H](O)[C@H](O)C(C)(C)[C@@H]5CC[C@]43C)[C@@H]2C1 [Maslinic Acid],-0.0568,-0.0914

SMILES,NHEJ repair efficiency (log10) [1],HR repair efficiency (log10) [2]
C[C@@]12C[C@H](c3ccoc3)O[C@@]13C[C@H](OC3=O)[C@H]1[C@H]2C[C@@H]2C[C@H]1C(=O)O2 [Diosbulbin B],-0.0688,0.0545
COc1cc(-c2oc3cc(O)cc(O)c3c(=O)c2O[C@@H]2O[C@H](CO)[C@@H](O)[C@H](O)[C@H]2O)ccc1O [Isorhamnetin-3-O-Glucoside],-0.0722,-0.00603
C=C1C(=O)O[C@@H]2/C=C(\C)CC/C=C(\C)CC[C@@H]12 [Costunolide],-0.04,0.07
OCc1ccccc1O[C@@H]1O[C@H](CO)[C@@H](O)[C@H](O)[C@H]1O [Salicoside],-0.0463,0.251
O=C(/C=C/c1ccc(O)c(O)c1)O[C@H](C(=O)O)[C@H](OC(=O)/C=C/c1ccc(O)c(O)c1)C(=O)O [Chicoric Acid],0.0111,0.107
C[C@@H]1[C@H]2[C@H](O[C@@H]3O[C@H](CO)[C@@H](O)[C@H](O)[C@H]3O)OC=C(C(=O)O)[C@H]2C[C@@H]1O [Loganic Acid],0.0621,0.135
C[C@@H]1O[C@@H](O[C@H]2[C@H](Oc3cc(O)c4c(c3)O[C@H](c3ccc(O)cc3)CC4=O)O[C@H](CO)[C@@H](O)[C@@H]2O)[C@H](O)[C@H](O)[C@H]1O [Naringin],-0.127,-0.0146
COc1ccc([C@@H]2CC(=O)c3c(O)cc(O[C@@H]4O[C@H](CO)[C@@H](O)[C@H](O)[C@H]4O[C@@H]4O[C@@H](C)[C@H](O)[C@@H](O)[C@H]4O)cc3O2)cc1O [Neohesperidin],-0.0783,-0.11
COc1cc2ccc(=O)oc2c(O)c1O [Fraxetin],0.113,0.272
C/C=C1/[C@H](O[C@@H]2O[C@H](CO)[C@@H](O)[C@H](O)[C@H]2O)OC=C(C(=O)OC)[C@H]1CC(=O)OCCc1ccc(O)c(O)c1 [Oleuropein],0.0183,0.0478
COc1ccc(-c2oc3cc(OC)c(OC)c(O)c3c(=O)c2OC)cc1O [Vitexicarpin],-0.0426,-0.203
COc1cc(-c2oc3cc(O)cc(O)c3c(=O)c2O[C@@H]2O[C@H](CO)[C@@H](O)[C@H](O)[C@H]2O[C@@H]2O[C@@H](C)[C@H](O)[C@@H](O)[C@H]2O)ccc1O [Isorhamnetin 3-O-Neohesperoside],-0.0528,-0.0275
C=C[C@H]1[C@H](O[C@@H]2O[C@H](CO)[C@@H](O)[C@H](O)[C@H]2O)OC=C(C(=O)OC)[C@H]1CCOC(=O)c1cc(O)c(O)c(O)c1 [Cornuside],0.0361,0.162
COc1cc(-c2oc3cc(O)cc(O)c3c(=O)c2O[C@@H]2O[C@H](CO)[C@@H](O)[C@H](O)[C@H]2O[C@@H]2O[C@@H](C)[C@H](O)[C@@H](O)[C@H]2O)ccc1O [Isorhamnetin-3-O-Nehesperidine],-0.039,-0.0649
C=CCc1ccc(O)c(-c2ccc(O)c(CC=C)c2)c1 [Honokiol],0.125,0.163
CC(C)=CC/C=C(\C)[C@H]1CC[C@]2(C)[C@@H]1[C@H](O)C[C@@H]1[C@@]3(C)CC[C@H](O[C@@H]4O[C@H](CO)[C@@H](O)[C@H](O)[C@H]4O[C@@H]4O[C@H](CO)[C@@H](O)[C@H](O)[C@H]4O)C(C)(C)[C@@H]3CC[C@]12C [Ginsenoside Rg5],0.0582,0.0507
C[C@@H]1O[C@@H](O[C@H]2[C@H](OC(=O)[C@]34CCC(C)(C)C[C@H]3C3=CC[C@@H]5[C@@]6(C)C[C@H](O)[C@H](O[C@@H]7O[C@H](CO)[C@@H](O)[C@H](O[C@@H]8O[C@H](CO)[C@@H](O)[C@H](O)[C@H]8O)[C@H]7O)C(CO)(CO)[C@@H]6CC[C@@]5(C)[C@]3(C)C[C@H]4O)OC[C@H](O)[C@@H]2O)[C@H](O)[C@H](O)[C@H]1O[C@@H]1OC[C@@H](O)[C@H](O[C@@H]2OC[C@](O)(CO)[C@H]2O)[C@H]1O [Platycodin D2],-0.00927,-0.252
C[C@@H]1CC[C@@]2(OC1)O[C@H]1C[C@H]3[C@@H]4CC=C5C[C@@H](O[C@@H]6O[C@H](CO)[C@@H](O)[C@H](O)[C@H]6O)CC[C@]5(C)[C@H]4CC[C@]3(C)[C@H]1[C@@H]2C [Diosgenin glucoside],-0.0975,0.0102
C[C@@H]1O[C@@H](OC[C@H]2O[C@@H](Oc3cc(O)c4c(=O)cc(-c5ccc(O)cc5)oc4c3)[C@H](O[C@@H]3O[C@@H](C)[C@H](O)[C@@H](O)[C@H]3O)[C@@H](O)[C@@H]2O)[C@H](O)[C@H](O)[C@H]1O [Ligustroflavone],0.105,0.0603
COc1cc2c(cc1OC)[C@H]1[C@@H](C)c3ccc(OC)c(OC)c3CN1CC2 [Corydaline],-0.196,-0.191
C[C@@H]1O[C@@H](O[C@H]2[C@H](O[C@H]3CC[C@@]4(C)[C@@H](CC[C@]5(C)[C@@H]4CC=C4[C@@H]6CC(C)(C)CC[C@]6(C(=O)O)CC[C@]45C)[C@]3(C)CO)OC[C@H](O)[C@@H]2O)[C@H](O)[C@H](O)[C@H]1O [α-Hederin],-0.0243,-0.192
COc1cc(C[C@@H](CO[C@@H]2O[C@H](CO)[C@@H](O)[C@H](O)[C@H]2O)[C@H](CO[C@@H]2O[C@H](CO)[C@@H](O)[C@H](O)[C@H]2O)Cc2ccc(O)c(OC)c2)ccc1O [Secoisolariciresinol Diglycoside],0.00786,0.0805
